Results on 88 compounds are retold here after PubChem BioAssay AID1159606 (Sanford-Burnham Center for Chemical Genomics, 2016).

The campaign covered roughly 360,000 compounds. About 7,300 (2%) were called active. Shown is part of a subset that was picked to be rich in actives. A number with no mark means an inactive call. Cut-off read from the data, not from the text of the source: active = inhibition above about 50%; inactive = the rest.

This assay can be described thus: blockers of TWEAK-induced Fn14 reporter activity – luciferase reporter cells, uHTS, primary screen (AID 1159606). Particulars: TWEAK-stimulated Fn14 reporter cells, luciferase luminescence, 8 h; at 10 µM; active compounds read high. Background: In a reporter assay the amount or activity of a reporter protein is the signal.
As usually defined, the inhibition is the relative decrease from the control value, in per cent. In the case of `CCCCC[C@H](C)N1C[C@@H](COCc2ccccc2)Oc2cc(N3CC[C@@H](N(C)C)C3)ccc2S1(=O)=O`, the inhibition is -25%.
Then `O=C(CCS(=O)(=O)c1ccccc1)Nc1nc2c(s1)CCCC2`, with 22%; and `O=C(Nc1sc2c(c1-c1nc3ccccc3[nH]1)CCCC2)C1CC1`, with -8.49%; and `CC1(C(=O)O)CCCN(C(=O)/C=C/c2ccccc2)C1` (stereo not drawn), with 3.38%.
Then `O=C(NCc1ccccc1)[C@@H]1CSC2c3ccccc3C(=O)N21` (stereo partly drawn), with 8.08%; and `Cc1ccccc1Cn1nc(C)c(NC(=O)C(F)(F)F)c1C`, with -0.38%; and `O=C(COC(=O)c1ccco1)Nc1ccc(Cl)cn1`, with -3.57%.
As for `COc1cc2[nH]c(=S)n(Cc3ccc(F)cc3)c(=O)c2cc1OC`, the figure is -27%; as for `CCOC(=O)N1CCC(NC(=O)c2ccc3nc(N4CCOCC4)sc3c2)CC1`, 18.3%; as for `C=CCC[C@@H](CCCCC)OC(=O)/C=C/[C@@H](O)[C@H](O)C[C@H](O)CC=C`, 2.81%.
Turning to `O=C1CC(c2ccccc2)C(c2ccccc2)=NN1` (stereo not drawn), the inhibition is -8.4%.
Then `Cc1ccc(CNC(=O)c2cccc3c2C(=O)c2ccc(N4CCC(C)CC4)cc2S3(=O)=O)cc1`, with 21%.
Then `COC(=O)c1ccc2nc(-c3ccc(F)cc3)c(Cc3ccc(C)cc3)n2c1`, with -0.5%; and `CCOC(=O)[C@H]1[C@H]2COc3ccc(C)cc3[C@@H]2N2C(=O)CN(Cc3ccc(F)cc3)C(=O)[C@@]12C`, with -5.2%; and `CNC(=O)c1sc(Nc2ccc(OCc3ccccc3)cc2)nc1C`, with 32.3%.
As for `COCCc1nn2c(=O)cc(COC(=O)c3cc(OC)c(OC)c(OC)c3)nc2s1`, the figure is 2.03%; as for `COC(=O)c1cc(=O)n(-c2c(Cl)cc(C(F)(F)F)cc2Cl)[nH]1`, 7.88%.
Consider `COCCn1c(C)cc(C(=O)COC(=O)CNC(=O)c2ccco2)c1C`, for which the inhibition is 5.04%.
Then `Cc1nc(Nc2ccc3c(c2)OCCO3)c2nnn(Cc3ccccc3Cl)c2n1`, with 94.4% (active); and `COc1ccc(-c2cc3nc(NCCOc4ccccc4)ccn3n2)cc1`, with 5.16%.
As for `COc1ccc(C)cc1S(=O)(=O)N(CC(=O)Nc1cccc([N+](=O)[O-])c1)c1ccc(C)cc1`, the figure is 61.9% (active); as for `CC(C)c1ccc(/C=C2\NC(=O)NC2=O)cc1`, 18.4%.
As for `COc1ccccc1OCCNc1cc(N2CCOCC2)ccc1[N+](=O)[O-]`, the figure is -47.4%; as for `O=C(O)c1ccccc1CSc1nc2ccccc2s1`, 53.1% (active).
`CSc1nc(-c2ccccc2)nc(C(Cl)Cl)n1`: the inhibition is 65.2% (active).
As to `CCCc1[nH]nc2c1C(c1ccc(Br)s1)C(C#N)=C(N)O2` (stereo not drawn), the inhibition is 30.2%.
As for `O=[N+]([O-])c1ccccc1/C=N/n1c(COc2ccccc2)n[nH]c1=S`, the inhibition was 17.8%.
As for `Oc1c(CN2CCOCC2)ccc(CN2CCOCC2)c1O`, the figure is 2.4%.
As for `O=S(=O)(NCc1ccccc1Cl)c1cnc[nH]1`, the figure is -2.25%.
As for `Cc1sc(NC(=S)NC(=O)c2cccs2)nc1-c1ccc(CC(C)C)cc1`, the inhibition was -5.35%.
As for `CCCCCc1ccc(-c2ccc(OCC)cc2)nc1`, the figure is -9.17%; as for `CC(C)C[C@@H](COCc1ccc(Cl)cc1)N1CCN(C(=O)c2ccc(Cl)cc2Cl)CCC1=O`, -5.63%.
As for `COCOCCn1cc(CN2CCS(=O)(=O)N(Cc3ccc(-c4ccc(OC)cc4)cc3)C(CC(C)C)C2=O)nn1` (stereo not drawn), the figure is -6.75%.
`CC(Nc1nc(N2CCCC2)nc2ccccc12)c1ccccc1` (stereo not drawn): the inhibition is -2.01%.
Then `COc1cc2[nH]c(=S)n(CCN3CCCCC3C)c(=O)c2cc1OC` (stereo not drawn), with 77.3% (active); and `CS(=O)(=O)N(CC(=O)N/N=C/c1ccccn1)c1ccc(Oc2ccccc2)cc1`, with 4.09%.
Then `Nc1nc(SCC(=O)Nc2cc(C(F)(F)F)ccc2Cl)[nH]c(=O)c1NC(=O)c1ccco1`, with 10%; and `Nc1cccc(OCCCCCOc2cccc(N)c2)c1`, with -9.63%.
Then `COc1ccc(-c2cn[nH]c2-c2ccc(OC)cc2)cc1`, with 80.3% (active); and `N#Cc1ccc(OCC(=O)Nc2nc(-c3ccccn3)cs2)cc1`, with -7.26%.
In the case of `CC1(C(=O)NS(=O)(=O)c2cccc(F)c2)CCN1C(=O)c1cccc2ccccc12` (stereo not drawn), the inhibition was -20.6%.
Then `Cc1ccc(NC(=O)Cc2nc(COC(=O)C(C)NS(=O)(=O)c3ccc(C)cc3)cs2)cc1` (stereo not drawn), with -7.54%; and `OC(CN=c1sc2ccccc2n1CC(O)COc1ccccc1)COc1ccccc1` (stereo not drawn), with 70.7% (active).
As for `CC(=O)C1=C(C)NC2=C(C(=O)CC(C)(C)C2)C1C` (stereo not drawn), the figure is 16%; as for `CCOC(=O)[C@]12CCCC=C1N(Cc1ccc3c(c1)OCO3)C(=O)[C@H](CC(=O)NCc1cccs1)C2`, 15.5%.
Turning to `COc1cccc(-c2cnc3c(NC(C)=O)cc(-c4cccc(NC(C)=O)c4)cn23)c1`, the inhibition is -0.58%.
Then `Cc1ccc(S(=O)(=O)Nc2nc3ccccc3nc2N2CCc3ccccc3C2)cc1`, with 86.8% (active); and `CNS(=O)(=O)c1ccc(NC(=O)C2CC(=O)N(c3ccc(Cl)cc3)C2)cc1` (stereo not drawn), with 14.4%; and `Cc1cc(-c2nnc(SCC(=O)Nc3ccc(F)cc3)n2N)n[nH]1`, with 1.35%.
With `CN1CCN(C(=O)CCc2ncc(C(F)(F)F)cc2Cl)CC1`, the inhibition is -4.72%.
With `CC(=NC1CCN(Cc2ccccc2)CC1)c1c(O)[nH]c(=O)[nH]c1=O`, the inhibition was 0.57%.
In the case of `O=C(COc1ccc(S(=O)(=O)NCCc2ccccc2)cc1)N1CCCC1`, the inhibition is 11.6%.
As for `Cc1noc(C)c1S(=O)(=O)N(CC(=O)Nc1ccc2c(c1)OCCO2)c1ccc(C(C)C)cc1`, the inhibition is 35.5%.
For the compound `CC(=O)Nc1cccc(C(=O)OCC(=O)c2ccc3c(c2)OCO3)c1`, the inhibition is 81.9% (active).
As for `CC(CN1CCCCC1)OC(=O)c1ccccc1Cl` (stereo not drawn), the figure is 16.6%; as for `CC(C)[C@H](NC(=O)c1ccccc1F)C(=O)Nc1cccc(S(=O)(=O)N2CCOCC2)c1`, 12.8%; as for `NC(=NC(=O)c1ccccc1)N1CCOCC1`, -6.39%.
As for `CSc1ccc(/C=C2\NC(=O)NC2=O)cc1`, the figure is -11.1%; as for `Cc1nn(-c2ccccc2)c(Cl)c1/C=C/C(=O)c1ccc(O)cc1`, 57.3% (active).
As for `O=C(CSc1cccc[n+]1[O-])c1ccc(-c2ccccc2)cc1`, the figure is 2.59%; as for `CCCCC(=O)Nc1c2c(nn1-c1ccc([N+](=O)[O-])cc1)CS(=O)(=O)C2`, -8.65%; as for `Cc1nc2nc3c(cn2n1)C(=O)CC(c1ccccc1)C3` (stereo not drawn), 8.49%.
Turning to `O=C(O)c1ccc2c(c1)C(=O)N(c1ccc(/C=C/C(=O)c3ccccc3)cc1)C2=O`, the inhibition was 75.5% (active).
Then `CCOC(=O)C1CCCCN1Cc1ccc(OC)c(OC)c1OC` (stereo not drawn), with -2.28%.
Then `CCC(C(=O)OC)n1cnc2scc(-c3ccc(C)cc3)c2c1=O` (stereo not drawn), with 0.23%; and `CC(C)c1ccccc1OCC(O)CN(CC(O)COc1cccc2ccccc12)C(C)C` (stereo not drawn), with -15%.
In the case of `COCCCn1cc(CN2CC(N(C)C)CS2(=O)=O)nn1` (stereo not drawn), the inhibition is 20.9%.
Then `Cc1ccc(NC(=O)c2cccc(S(=O)(=O)N3CCCc4ccccc43)c2)nc1`, with 58.7% (active); and `COc1ccc(Cl)cc1C=CC=NNC(=O)c1ccncc1`, with -16.2%; and `CCOC(=O)/C(=N\Nc1cc(Cl)ccc1Cl)N1CCN(C)CC1`, with -34.9%.
As for `O=C1c2ccccc2C(c2nc3ccccc3[nH]2)N1c1ccccc1` (stereo not drawn), the figure is 20.9%; as for `CC(=O)c1ccc(OCC(=O)N(C)C2CCS(=O)(=O)C2)cc1` (stereo not drawn), 0.02%; as for `CN(c1ccc2nc3ccccc3c(=O)n2n1)C1CCCCC1`, 105% (active).
As for `CSC1=NN(c2ccccc2)CN(c2ccccc2)N1C`, the figure is 11.5%.
As for `COc1ccc(-c2nn(C)c(=O)c3ccccc23)cc1NC(=O)COc1ccccc1`, the inhibition was 71.2% (active).
As for `COc1ccc(N2CCN(C(=O)CNS(=O)(=O)c3ccc(C)c(C)c3)CC2)cc1`, the figure is 4.34%; as for `COc1ccc(N(CC(=O)Nc2cc(OC)ccc2OC)S(=O)(=O)c2c(C)noc2C)cc1`, -0.61%; as for `CCOc1ccccc1/C=N/Nc1nc2ccccc2o1`, 15.2%.
Then `COc1cccc2sc(N(CCCN(C)C)C(=O)CCS(=O)(=O)c3ccccc3)nc12`, with 77.6% (active); and `CCOC(=O)C(=O)C1C(=O)Nc2ccccc21` (stereo not drawn), with 6.46%.
On to `O=c1[nH][nH]c2c1[C@H](c1ccc(Cl)cc1)O[C@H](CCc1ccccc1)C2`, for which the inhibition was 9.82%.
As for `Cc1cccc(CN2CCC(CNC(=O)Nc3ccc(F)c(Cl)c3)CC2)c1`, the inhibition is 10.9%.
As for `CC1(C)OC(=O)C2=C(C[C@@H](C3CCCCC3)O[C@@H]2c2ccc(Cl)cc2)O1`, the figure is -5.53%; as for `Cc1ccc(C)c(N2CCN(C(=O)CCCCn3c(=O)[nH]c4ccccc4c3=O)CC2)c1`, 50.3% (active); as for `O=C(NC1CCCC1)C1c2ccccc2OCC(=O)N1CC(F)(F)F` (stereo not drawn), 1.42%.
Then `COc1ccc(OC)c(-c2csc(NC(=O)C3=NNC(=O)CC3)n2)c1`, with -2.91%; and `COc1ccc(Nc2cc(Sc3ccc(OC)cc3)ncn2)cc1`, with 69.9% (active).
As for `CCC1(C)NC(=O)N(CC(=O)N2CCN(c3cccc(Cl)c3)CC2)C1=O` (stereo not drawn), the figure is 5.53%.
